Common to all, as to assay: PBM; 200 nM protein, PBS
Conditions in all cases: dsDNA, one strand shown

Assay [1] concerns the target HOXA4 (Homo sapiens, UniProt Q00056 201-287, W262R).
In assay [2] the target is HOXA4 (Homo sapiens, UniProt Q00056 201-287, R217L).
Assay [3] addresses HOXA4 (Homo sapiens, UniProt Q00056 201-287).
Assay [4] has as its target HOXA4 (Homo sapiens, UniProt Q00056 201-287, W262F).
The target in a further assay is HOXA2 (Homo sapiens, UniProt O43364 129-215, R185T).
Another assay deals with ALX4 (Homo sapiens, UniProt Q9H161 200-286).
The target in assay [5] is PRRX1 (Homo sapiens, UniProt P54821 80-166, F113S).
Assay [6] deals with MSX2 (Homo sapiens, UniProt P35548 130-214).
Assay [7] deals with MSX2 (Homo sapiens, UniProt P35548 130-214, F161Y).
Assay [8] has as its target PRRX1 (Homo sapiens, UniProt P54821 80-166).

Chain of HOXA4 (Homo sapiens, UniProt Q00056 201-287, R217L) (Q00056 201-287 R217L): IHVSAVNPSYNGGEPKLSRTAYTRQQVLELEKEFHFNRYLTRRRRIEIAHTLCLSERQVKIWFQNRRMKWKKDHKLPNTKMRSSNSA
Chain of PRRX1 (Homo sapiens, UniProt P54821 80-166, F113S) (P54821 80-166 F113S): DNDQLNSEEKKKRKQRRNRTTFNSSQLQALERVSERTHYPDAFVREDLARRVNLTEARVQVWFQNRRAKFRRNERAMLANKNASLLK
Chain of MSX2 (Homo sapiens, UniProt P35548 130-214, F161Y) (P35548 130-214 F161Y): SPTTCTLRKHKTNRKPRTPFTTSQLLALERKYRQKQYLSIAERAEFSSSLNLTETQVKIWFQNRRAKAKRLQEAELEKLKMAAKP
Chain of HOXA4 (Homo sapiens, UniProt Q00056 201-287, W262F) (Q00056 201-287 W262F): as the sequence (Q00056 201-287 R217L) above, with L17R, W62F counted along it
Chain of HOXA4 (Homo sapiens, UniProt Q00056 201-287, W262R) (Q00056 201-287 W262R): as the sequence (Q00056 201-287 R217L) above, with L17R, W62R counted along it
Chain of ALX4 (Q9H161 200-286): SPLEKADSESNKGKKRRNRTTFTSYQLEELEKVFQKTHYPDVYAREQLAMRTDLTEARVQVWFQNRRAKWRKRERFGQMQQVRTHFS
Chain of PRRX1 (Homo sapiens, UniProt P54821 80-166) (P54821 80-166): as the sequence (P54821 80-166 F113S) above, with S34F counted along it
Chain of HOXA4 (Homo sapiens, UniProt Q00056 201-287) (Q00056 201-287): as the sequence (Q00056 201-287 R217L) above, with L17R counted along it
Chain of MSX2 (Homo sapiens, UniProt P35548 130-214) (P35548 130-214): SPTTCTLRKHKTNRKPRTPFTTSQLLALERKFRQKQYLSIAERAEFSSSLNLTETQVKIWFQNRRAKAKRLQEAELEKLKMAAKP
Chain of HOXA2 (O43364 129-215 R185T): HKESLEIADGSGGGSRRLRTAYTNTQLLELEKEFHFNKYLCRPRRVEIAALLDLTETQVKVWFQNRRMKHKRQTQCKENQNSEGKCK

As for CCGAGCGG, the binding signal was 9.72 upbm affinity estimate (log intensity, higher = more binding, comparable within an allelic series) with HOXA4 [1]; 9.78 upbm affinity estimate (log intensity, higher = more binding, comparable within an allelic series) with HOXA4 [2]; 9.77 upbm affinity estimate (log intensity, higher = more binding, comparable within an allelic series) with HOXA4 [3]; 9.89 upbm affinity estimate (log intensity, higher = more binding, comparable within an allelic series) in the assay with HOXA4 [4].
Turning to CCCAGGCG, the binding signal with HOXA2 was 7.06 upbm affinity estimate (log intensity, higher = more binding, comparable within an allelic series).
As for AACTAATT, the binding signal in the assay with ALX4 was 13.7 upbm affinity estimate (log intensity, higher = more binding, comparable within an allelic series); with PRRX1 [5] it was 11.1 upbm affinity estimate (log intensity, higher = more binding, comparable within an allelic series); with MSX2 [6] it was 13.3 upbm affinity estimate (log intensity, higher = more binding, comparable within an allelic series); with MSX2 [7], 12.9 upbm affinity estimate (log intensity, higher = more binding, comparable within an allelic series); with PRRX1 [8], 13.3 upbm affinity estimate (log intensity, higher = more binding, comparable within an allelic series).
As to CAATTATA, the binding signal in the assay with ALX4 is 13.8 upbm affinity estimate (log intensity, higher = more binding, comparable within an allelic series); in the assay with PRRX1 [5], 11.5 upbm affinity estimate (log intensity, higher = more binding, comparable within an allelic series); in the assay with HOXA4 [2] it was 12 upbm affinity estimate (log intensity, higher = more binding, comparable within an allelic series); with MSX2 [6] it was 14 upbm affinity estimate (log intensity, higher = more binding, comparable within an allelic series); with MSX2 [7], 13.7 upbm affinity estimate (log intensity, higher = more binding, comparable within an allelic series); with PRRX1 [8], 13.4 upbm affinity estimate (log intensity, higher = more binding, comparable within an allelic series).
Take CCGAGACC: the binding signal was 9.83 upbm affinity estimate (log intensity, higher = more binding, comparable within an allelic series) in the assay with HOXA4 [1]; 9.77 upbm affinity estimate (log intensity, higher = more binding, comparable within an allelic series) with HOXA4 [2]; 9.83 upbm affinity estimate (log intensity, higher = more binding, comparable within an allelic series) with HOXA4 [3]; 9.94 upbm affinity estimate (log intensity, higher = more binding, comparable within an allelic series) with HOXA4 [4].

The values are drawn from PMC11006913.
